The record followed here is PubChem BioAssay (EPA / NIEHS).

Some compounds were tested as several samples or in several runs, with calls that do not always agree. Activity calls are given as the source filed them. The calls were made as follows: active = hit-call score of the fitted dose curve at least 0.9, where 1 is the maximum; inactive = score below 0.9.

The test is described as follows: ATG_GLI_CIS: Attagene CIS-FACTORIAL HepG2 Assay for human Zinc Finger Protein GLI1 (AID 2282945). The following applies: HepG2, Attagene cis-factorial reporter mRNA, GLI element; actives raise or lower the signal. The protocol: ATG_CIS is a cell-based, multiplexed-readout assay that uses HepG2, a human liver cell line, with measurements taken at 24 hours after chemical dosing in a 24-well plate.ATG_GLI_CIS is one of 52 assay component(s) measured or calculated from the ATG_CIS assay. It is designed to make measurements of mRNA induction, a form of inducible reporter, as detected with fluorescence intensity signals by Reverse transcription polymerase chain reaction (RT-PCR) and Capillary electrophoresis technology.Data from the assay component ATG_GLI_CIS was analyzed into 1 assay endpoint. This assay endpoint, ATG_GLI_CIS, was analyzed with bidirectional fitting relative to DMSO as the negative control and baseline of activity. Using a type of inducible reporter, measures of mRNA for gain or loss-of-signal activity can be used to understand the reporter gene at the transcription factor-level as they relate to the gene GLI1. Furthermore, this assay endpoint can be referred to as a primary readout, because this assay has produced multiple assay endpoints where this one serves a reporter gene function. To generalize the intended target to other relatable targets, this assay endpoint is annotated to the dna binding intended target family, where the subfamily is zinc finger.
Human liver HepG2 cells are transiently transfected with multiple reporter transcription units (MRTUs) in 6-well plates using FuGene 6 reagent (Roche; 3 ml FuGene/1 mg DNA). The MRTU constructs are regulated by a cis-regulating element (promoter). […] A major difference between the CIS and TRANS system is that in CIS activities of endogenous TFs are measured, whereas the TRANS assay evaluates changes in activities of exogenous, chimeric NR-Gal4 proteins. […] At the end of 24 hour incubation, total RNA was isolated using TriZol reagent (Invitrogen). The isolated RNA is then reverse-transcribed using oligo(dT) primer and Mo-MLV reverse transcriptase (Invitrogen) with DNAse I (Ambion) treatment for 30 min. The one-tenth of the produced cDNA was amplified by PCR using Taq DNA polymerase (Invitrogen) and two reporter sequence-specific primers. The PCR products were fluorescently labeled by primer extension with 6-arboxyfluorescein (6-FAM) 5'-labeled reporter sequence-specific primer (2 min at 95 C, 20 s at 68 C and 10 min at 72 C) and these products were digested with 5U of HpaI (New England Biolabs) for 2h at 37 C. The fragments were purified using Qiaquick PCR columns (Qiagen), analyzed on an ABI 3130xL genetic analyzer (Applied Biosystems) with peak positions identified by using a set of X-rhodamine (ROX)-labeled MapMarker1000 molecular weight standards (BioVentures). The raw capillary electrophoresis data was processed using Attagraph software (Attagene).
As to `COC(=O)Nc1nc2ccccc2[nH]1`, the result was inactive.
With `CCCCCCCCOC(=O)c1ccc(C(=O)OCCCCCCCC)c(C(=O)OCCCCCCCC)c1`, the AC50 – broadly, the concentration giving half of the maximal activity seen – was 26.3 µM (active).
On to `Nc1ccc(Cc2ccc(N)cc2)cc1`, for which the compound was called inactive.
Turning to `O=C(O)C1C2CCC(O2)C1C(=O)O` (stereo not given), the AC50 is 100 µM (active).
As for `CN(C)C(=O)Nc1ccc(Cl)cc1`, the outcome was inactive.
The same measure, in the same setting: the same measure for `Oc1ccccc1Cl`: “inactive”; for `COC(=O)c1ccccc1N`: “inactive”.
Turning to `Oc1ccc2ccc3cccc4ccc1c2c34`, the result was inactive.
In the case of `Clc1ccc(Cl)c(Cl)c1`, the call was inactive.
For `CC(C)(OOC(C)(C)c1ccccc1)c1ccccc1`, the AC50 is 59.1 µM (active).
With `ClCCOCCCl`, the compound was classed as inactive.
The same measure, in the same setting: the same measure for `[O-][Cl+]O`: “inactive”.
Take `CCOC(=O)[C@]1(c2ccccc2)Oc2ccccc2[C@@H]1N`: the AC50 is 59.5 µM (active).
Consider `CCCCCCCCn1sccc1=O`, for which the AC50 was 16.9 µM (active).
Regarding `O=C1CCCO1`, the result was inactive.
As for `Clc1ccc(C(c2ccc(Cl)cc2)C(Cl)Cl)cc1`, the AC50 was 45.9 µM (active).
As to `Nc1ccc([N+](=O)[O-])cc1`, the call was inactive.
For the compound `c1ccc2c(c1)oc1ccccc12`, the result was inactive.
With `Nc1ccc(N=Nc2ccccc2)cc1`, the call was inactive.
On to `[As]#[In]`, for which the compound was classed as inactive.
Still for that read-out and setting: as for `CCN(CC)N=O`, the entry is “inactive”.
As to `CNC(=O)Oc1cccc2c1OC(C)(C)C2`, the compound was called inactive.
On the same count and under the same terms, the same measure for `Clc1ccc(C(c2ccc(Cl)cc2)C(Cl)(Cl)Cl)cc1`: “inactive”; for `Cn1cc(-c2ccccc2)c(=O)c(-c2cccc(C(F)(F)F)c2)c1`: “inactive”; for `c1ccc(C2CO2)cc1` (stereo not given): “inactive”.
As to `CC(O)CCO` (stereo not given), the result was inactive.
On to `CCNS(=O)(=O)C(F)(F)C(F)(F)C(F)(F)C(F)(F)C(F)(F)C(F)(F)C(F)(F)C(F)(F)F`, for which the compound was called inactive and the AC50 is 96.5 µM (active).
`CCCCOC(=O)c1ccccc1C(=O)OCc1ccccc1`: the compound was classed as inactive.
The same measure, in the same setting: as for `CC(C)COC(=O)c1ccccc1C(=O)OCC(C)C`, the entry is “inactive”; as for `OCCOCCO`, “inactive”.
Still for that read-out and setting: as for `CS(=O)(=O)NC(=O)c1cc(Oc2ccc(C(F)(F)F)cc2Cl)ccc1[N+](=O)[O-]`, the entry is “inactive”.
`O=[N+]([O-])C(Br)(CO)CO`: the AC50 is 169 µM (active).
`CC(C)(O)c1cnn2c(-c3ccc(F)c(-c4c(F)cccc4C#N)c3)cnc2n1`: the call was inactive.
Same read-out and setting: the same measure for `Brc1ccc(Oc2ccccc2)cc1`: “inactive”; for `C=CCc1ccc2c(c1)OCO2`: “inactive”.
On to `CCC12COCN1COC2`, for which the compound was called inactive.
With `Nc1ccc(Cl)cc1N`, the outcome was inactive.
With `CC(C)N(Cc1ccccc1)C(=O)C(C)(C)C`, the outcome was inactive.
Still for that read-out and setting: as for `c1ccc(NNc2ccccc2)cc1`, the entry is “inactive”.
